Measurements published in PubChem BioAssay AID1851 (National Center for Advancing Translational Sciences (NCATS), 2009).
Values joined by “and” are separate entries in the source; they are usually repeats but may differ in a detail not shown here. Equal values may be shown once. In all, about 16,000 compounds went through this assay and about 5,800 (36%) were called active. Not shown: some 23% with an inconclusive outcome. Calls follow the shape of the dose curve; as a rule, active = well fitted curve in the direction sought with a large enough effect; inconclusive = small, poorly fitted or top-dose-only effect, or effect the other way; inactive = no such curve, though single readings can be large or run the other way. The list shows a part of the results.

Target: Cytochrome P450 2C19 (Homo sapiens) (UniProt P33261)
Sequence (P33261 whole entry, looked up): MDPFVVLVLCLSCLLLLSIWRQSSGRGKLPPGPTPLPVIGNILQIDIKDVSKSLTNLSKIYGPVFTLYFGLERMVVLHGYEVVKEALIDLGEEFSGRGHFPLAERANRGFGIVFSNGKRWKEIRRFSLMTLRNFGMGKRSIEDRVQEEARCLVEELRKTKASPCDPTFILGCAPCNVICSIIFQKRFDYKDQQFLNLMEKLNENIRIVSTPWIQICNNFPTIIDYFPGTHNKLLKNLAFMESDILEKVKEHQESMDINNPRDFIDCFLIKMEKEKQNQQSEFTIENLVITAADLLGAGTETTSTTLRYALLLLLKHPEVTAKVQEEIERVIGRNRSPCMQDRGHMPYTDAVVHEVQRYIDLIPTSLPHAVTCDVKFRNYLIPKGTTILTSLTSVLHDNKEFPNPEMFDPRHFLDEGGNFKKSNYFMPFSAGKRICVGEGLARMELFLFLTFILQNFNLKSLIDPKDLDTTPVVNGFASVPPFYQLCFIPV
Assay: Cytochrome panel assay with activity outcomes
Conditions: recombinant CYP, pro-luciferin dealkylation, luminescence, p450-cyp2c19; series mostly up to 57.1 µM; activity, negative = inhibition: at the top concentration
% is scaled to controls: 0 for no effect and ±100 for the full control effect.

Compound | activity, negative = inhibition | AC50
COc1ccc(N2CCN(C(=S)Nc3cc(C)cc(C)c3)CC2)cc1 | -17.2% (inactive) | –
CC12CC[C@@H]3c4ccc(OP(=O)(O)O)cc4CCC3C1CCC2=O (stereo partly drawn) | -12.5% [at 11.4 µM] (inactive) | –
O=C(CN1CCN(c2ccc(Cl)cc2)CC1)Nc1ccc(F)c(F)c1 | – | 7.94 µM (active)
CCn1c(SCC(=O)Nc2ccccc2C(=O)OC)nnc1-c1ccc(N)cc1 | – | 0.178 µM (active)
CC(=O)N1CCN(c2ccccc2NC(=O)COc2ccc(Br)cc2)CC1 | – | 14.1 µM (active)
CCCCCCCCCCCCCCCC[N+](C)(C)CCN(Cc1ccc(OC)cc1)c1ncccn1 | -43.8% [at 25.6 µM] (inactive) | –
c1c[nH]c(CN2CCOCC2)n1 | -4.4% [at 11.4 µM] (inactive) | –
CCCC[C@@H]1C[C@H]1C(NC(=O)c1ccco1)c1ccccc1 (stereo partly drawn) | – | 1.26 µM (active)
Cc1ccc(C)c(NC(=O)C2CC3c4ccccc4C2c2ccccc23)c1 (stereo not drawn) | – | 20 µM (active)
CO[C@@H]1/C=C\O[C@@]2(C)Oc3c(C)c(O)c4c(c3C2=O)C(=N[C@H]2CC[C@H](O)O[C@@H]2C)C=C(NC(=O)/C(C)=C\C(=O)[C@@H]2C[C@@H]2[C@@H](O)[C@H](C)[C@@H](O)[C@H](C)[C@H](OC(C)=O)[C@@H]1C)C4=O | – | 2.51 µM (active)
CCc1cc2c(c(CC)n1)CCC(=O)N2Cc1ccc(-c2ccccc2-c2nn[nH]n2)cc1 | – | 5.01 µM (active)
CCOc1ccc(CC(=O)Nc2sc(Cc3ccccc3)c(C)c2C(N)=O)cc1OCC | – | 4.47 µM (active)
COc1ccc2c(c1)CCc1sc(NC(=O)c3ccc(C)cc3)nc1-2 | – | 3.55 µM (active)
CCN(CC)CCOc1ccc2nc(N(C)C)sc2c1 | -20.4% (inactive) | –
O=C1SC(c2ccccc2)=C/C1=C\N1CCCCC1 | – | 2 µM (active)
Cc1cc(Br)ccc1NC(=O)CCSc1ccccc1 | – | 1.26 µM (active)
N[C@H](C(=O)O)[C@@H]1[C@@H](C(=O)O)C1(F)F | -41.1% (inactive) | –
Cc1ccccc1NS(=O)(=O)c1cc(C(=O)Nc2cccc(N(C)S(C)(=O)=O)c2)ccc1C | – | 3.55 µM (active)
O=C(O)/C=C1\NC(=O)c2ccccc21 | -15.3% (inactive) | –
O=C1CSC(c2ccccc2F)N1c1cc(Cl)ccc1O (stereo not drawn) | – | 0.891 µM (active)
COc1ccc(NC(=O)C2(c3ccc(NC(=O)c4ccc(OC(C)=O)cc4)cc3)CCCC2)cc1 | 0.405% (inactive) | –
COc1ccc(COC(=O)N/N=C2/C[C@@H](O)[C@@H](O)[C@@H]3[C@@H]4C(=O)N([C@@H](C)c5ccccc5)C(=O)[C@H]4CC[C@@H]23)cc1 | -25.8% [at 11.4 µM] (inactive) | –
O=C(Cc1ccccc1)NC(=S)Nc1cc(C(F)(F)F)ccc1Cl | – | 0.708 µM (active)
O=C(NC12CC3CC(CC(C3)C1)C2)C12CC3CC(C1)CC(n1cnc(Cl)n1)(C3)C2 | – | 8.91 µM (active)

Compound | activity, negative = inhibition | AC50
COC(=O)c1[nH]c2cc(OC)ccc2c1NC(=O)c1ccc2c(c1)OCO2 | – | 10 µM (active)
CCN(CC)CCc1nc(-c2ccccc2)no1 | -20.7% [at 25.6 µM] (inactive) | –
O[C@H](C[C@@H]1CCCCN1)c1ccc2c(c1)oc1ccccc12 | -14.6% [at 11.4 µM] (inactive) | –
Cc1ccc(-c2ccc(=O)n(CC(=O)NCCN(C)C)n2)cc1 | -0.291% (inactive) | –
COc1ccccc1C(=O)NCCn1cc(SCC(=O)Nc2nnc(C)s2)c2ccccc21 | – | 8.91 µM (active)
CC(=O)Nc1ccc(N2CCCCC2)c(C(=O)Nc2cccc(C)c2)c1 | – | 20 µM (active)
COc1ccccc1CNc1ncncc1-c1cccnc1 | – | 10 µM (active)
CCOC(=O)c1sc(C)c(C(=O)NCC(C)(C)CN(C)C)c1N | – | 28.2 µM (active)
c1ccc2c(c1)ncn2-c1ncnc2sc3c(c12)CCCC3 | – | 8.91 µM (active)
CCN1C(=O)[C@H]2[C@H]3[C@H](O)[C@H](O)C/C(=N/OC[C@@H](C)[C@H](OCc4ccccc4)C(C)C)[C@@H]3CC[C@@H]2C1=O | -18.6% [at 11.4 µM] (inactive) | –
CC(Oc1ccc(Cl)cc1)c1ccnn1S(=O)(=O)c1ccccc1 (stereo not drawn) | – | 0.501 µM (active)
COc1ccccc1-c1nnc(NC(C)=O)s1 | -11% (inactive) | –
COc1ccc(-c2cc(C(F)(F)F)nc(N3CCCCC3)n2)cc1OC | – | 3.16 µM (active)
CCNc1ncc2nc(-c3ccccc3)c(=O)n(Cc3ccc(F)cc3)c2n1 | -39% (inactive) | –
Cc1nc2cncnc2n(Cc2ccccc2)c1=O | – | 0.158 µM (active)
CC(C)(C)C1CCc2c(C(=O)N/N=C/c3cccs3)csc2C1 (stereo not drawn) | – | 6.31 µM (active)
CC(=O)N1CCC[C@@]2(CCN(c3ncccn3)C2)C1 | -0.379% (inactive) | –
Cn1c(=O)c(-c2ccc(Cl)cc2)nc2cnc(Oc3ccccc3)nc21 | 5.73% (inactive) | –
Cc1cc(NC(=O)CCC(=O)N(CC2CCCO2)C(C(=O)NC2CCCC2)c2cccnc2)no1 (stereo not drawn) | -30% (inactive) | –
Cc1ccc(OCCCC(=O)N2CCOCC2)cc1 | – | 1.41 µM (active)
Cc1noc(C)c1C(=O)N1CCC[C@@]2(CCN(Cc3ccccc3)C2)C1 | -4.3% (inactive) | –
CCCCC(=O)Nc1cc(OCC)c(NC(=O)c2ccccc2[N+](=O)[O-])cc1OCC | -2.64% (inactive) | –
CCCc1ccc(C2C3=C(CC(C)(C)CC3=O)NC3=C2C(=O)c2ccccc23)cc1 (stereo not drawn) | – | 4.47 µM (active)
CN1CCN(Cc2nc3cccc4c3c([n+]2[O-])-c2ccccc2-4)CC1 | -13.4% [at 11.4 µM] (inactive) | –

Compound | activity, negative = inhibition | AC50
C[C@H](N)C(=O)O | 30.8% (inactive) | –
CC1(C)O[C@H]2[C@@H](O1)[C@@H](On1nnc3ccc(Cl)cc31)O[C@@H]2[C@@H]1COC(C)(C)O1 | 17% [at 11.4 µM] (inactive) | –
Cc1c(O)c(=O)n(-c2ccccc2)n1C | -3.86% [at 25.6 µM] (inactive) | –
O=C(CCCN1CC=C(n2c(=O)[nH]c3ccccc32)CC1)c1ccc(F)cc1 | -2.46% [at 25.6 µM] (inactive) | –
Nc1nc(=O)c2[nH]cnc2n1O | -10.6% [at 11.4 µM] (inactive) | –
CCCN1CCN(CCCNC(=O)Cn2nc(-c3ccc(C)cc3)ccc2=O)CC1 | -22.7% (inactive) | –
C[C@@H](c1ccccc1)N1C(=O)[C@H]2[C@@H]3[C@H](O)[C@H](O)CC(=O)[C@H]3CC[C@H]2C1=O | 13.8% [at 11.4 µM] (inactive) and 0.79% [at 11.4 µM] (inactive) | –
COc1cc(C=O)ccc1OCCOCCOc1ccccc1Cl | – | 1.26 µM (active)
CC(C)(CC(=O)Nc1ccccc1)C(=O)O | 43% [at 11.4 µM] (inactive) | –
O=C(NCCOC12CC3CC(CC(C3)C1)C2)c1cccc(Br)c1 | – | 0.891 µM (active)
c1cc(CNCCCN2CCOCC2)ccn1 | – | 7.94 µM (active)
COc1ccc(C[C@@](C)(N)C(=O)O)cc1OC | -38% [at 25.6 µM] (inactive) | –
CCOC(=O)N/N=C1/C[C@@H](O)[C@@H](O)[C@@H]2[C@@H]3C(=O)N(Cc4ccccc4)C(=O)[C@H]3CC[C@H]12 | 10.9% [at 11.4 µM] (inactive) | –
Cc1ccccc1/C=C\C1=NCCN1 | -25.7% (inactive) | –
CN(C)c1ccc(-c2ccc3ncnc(-n4ccnc4)c3c2)cc1 | – | 10 µM (active)
C[C@H](NC[C@H](O)CP(=O)(O)CC1CCCCC1)c1ccc(Cl)c(Cl)c1 | -9.58% (inactive) | –
COc1ccc(-n2cnc3sc(-c4ccccc4)cc3c2=O)cc1 | – | 14.1 µM (active)
CCCCN(C(=O)Nc1ccc(OCC)cc1)C1CCN(C(C)=O)CC1 | -14.8% (inactive) | –
Cn1cnnc1SCC(=O)n1c2ccccc2c2ccccc21 | – | 8.91 µM (active)
COc1ccc(-n2c(=O)c(-c3cccs3)nc3cnc(N4CCNCC4)nc32)cc1 | -27.6% (inactive) | –
CC(C)=CCC/C(C)=C/CO/N=C1/C[C@@H](O)[C@@H](O)[C@@H]2[C@@H]3C(=O)N(C4CCCCC4)C(=O)[C@H]3CC[C@@H]12 | -41.2% [at 11.4 µM] (inactive) | –
Cc1nc2ccc(S(=O)(=O)NC(CC(C)C)C(=O)O)cc2s1 (stereo not drawn) | -7.8% (inactive) | –
COC(=O)N1CCC2(CCCN(C(=O)Nc3ccc(OC)cc3)C2)CC1 | -38.2% (inactive) | –
O=c1c(-c2cccs2)nc2cnc(N3CCNCC3)nc2n1Cc1cccs1 | – | 5.01 µM (active)

Compound | activity, negative = inhibition | AC50
CC1CC(C)CN(C(=O)CSc2nnc(CSc3ncccn3)n2C)C1 (stereo not drawn) | – | 14.1 µM (active)
CCN(CC)C(=O)CSc1nc2ccc(NC(=O)CSc3nnc(COc4ccccc4C)n3C)cc2s1 | – | 2.82 µM (active)
COc1ccc(S(=O)(=O)Nc2cccc(Cl)c2)cc1OC | – | 0.631 µM (active)
O=C(CCNS(=O)(=O)c1cccs1)N1CCCCCC1 | – | 3.16 µM (active)
Nc1nc(C(=O)O)c(N=Nc2ccccc2)c(=O)[nH]1 | -7.57% [at 11.4 µM] (inactive) | –
CN(C)c1nc2c(c(=O)[nH]c(=O)n2C)n1Cc1ccccc1Br | -18.6% (inactive) | –
O=S(=O)(c1ccccc1S(=O)(=O)N1CCCCC1)N1CCCCC1 | – | 22.4 µM (active)
COc1ccc2oc(=O)c(NC(=O)C3CCCCC3)cc2c1 | -27.6% (inactive) | –
CN(C)c1ccc(-c2nccc(NCc3ccccc3)n2)cc1 | – | 25.1 µM (active)
CSc1ccccc1N1CCN(C(=O)Nc2ccc3c(c2)NC(=O)CO3)CC1 | – | 7.94 µM (active)
c1ccc(-c2nc(CSc3n[nH]c(-c4cccs4)n3)cs2)cc1 | – | 1.12 µM (active)
Cc1ccc(C(CC(N)=O)c2ccco2)cc1 (stereo not drawn) | – | 14.1 µM (active)
CO/N=C(/C)CCC(=O)OC[C@@H]1O[C@H](C#Cc2ccccc2)C=C[C@@H]1Oc1ccc(C)cc1 | – | 3.98 µM (active)
Cn1cccc1C(=O)N1CCC2(CCCN(c3cccc(-c4ccccc4)c3)C2)CC1 | – | 10 µM (active)
CCCC(=O)Nc1nc2n(n1)C(c1ccccc1)CC(=O)N2 (stereo not drawn) | -16.8% (inactive) | –
Nc1c2c(=O)oc(-c3ccccc3)cc2nn1-c1ccccc1 | – | 14.1 µM (active)
CCCCn1c(NCc2ccccc2NS(=O)(=O)c2ccc(C)cc2)nc2ccccc21 | – | 1.26 µM (active)
COc1ccc(C[C@@H]2C(=O)N[C@H](C)C(=O)N(C)[C@@H]3Cc4ccc(cc4)Oc4cc(ccc4O)C[C@H](C(=O)N[C@@H](C)C(=O)N[C@H](C)C(=O)N2C)N(C)C3=O)cc1 | 1.07% [at 11.4 µM] (inactive) | –
COc1ccc(-c2cc(C(F)(F)F)nc(NC3CCCC3)n2)cc1OC | – | 22.4 µM (active)
COc1cc2c(cc1OC)C(C(=O)Nc1cccc(C)n1)C(c1cccnc1)N(C)C2=O (stereo not drawn) | – | 0.251 µM (active)
CC(C)=CCc1c(C)nc2ccccc2c1C(=O)O | -28.7% (inactive) | –
